Screening results as filed in PubChem BioAssay.
Most compounds without a hit are left out; they make up all but 7.4% or so of the library.
DAT uptake mod – changed human dopamine transporter uptake under cocaine IC80; Q01959; LLC-PK1 hDAT cells, [14C]-dopamine uptake with cocaine IC80; actives deviate in either direction; B-score at 10 µM; 1.3% of 110,000 active; AID 449768;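 active means Z score or B-score, a plate-position-corrected score, falls beyond the plate's 99.7% confidence bounds, in either direction; inactive means both scores lie inside the 99.7% bounds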;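 further: scored against the spread of the other compound wells on the same plate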
M1 antagonist – antagonists of rat M1 muscarinic receptor. 3.4% of 64,000 active. B-score at 10 µM. CHO-M1 cells, Fluo-4 calcium, ACh EC80 antagonist mode; hits give low values. P08482;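 active means calcium fluorescence response, raw or row-and-column corrected B-score, differing from the plate sample mean either way at a set confidence level, mostly lower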
FXIa inh mix – blocks human factor XIa in pooled compound mixtures | P03951 | purified FXIa, fluorogenic substrate | inhibition, % at 5 µM | 0.19% of 62,000 active;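 further: each value is inhibition by a whole ten-compound pool holding the compound; 0% = enzyme with no mixture and 100% = wells lacking enzyme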
Target sequence (P03951 19-387 limits assumed): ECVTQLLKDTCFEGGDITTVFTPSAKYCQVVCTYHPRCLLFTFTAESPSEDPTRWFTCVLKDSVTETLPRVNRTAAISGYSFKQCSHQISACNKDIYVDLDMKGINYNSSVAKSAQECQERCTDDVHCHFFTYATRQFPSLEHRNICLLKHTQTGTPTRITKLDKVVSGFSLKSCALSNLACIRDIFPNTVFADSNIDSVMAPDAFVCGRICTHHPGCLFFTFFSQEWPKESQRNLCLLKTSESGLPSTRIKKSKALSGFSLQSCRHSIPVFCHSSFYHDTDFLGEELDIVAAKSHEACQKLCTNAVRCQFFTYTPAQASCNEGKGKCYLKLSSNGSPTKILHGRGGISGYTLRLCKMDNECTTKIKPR
Target sequence (P03951 388-625 limits assumed): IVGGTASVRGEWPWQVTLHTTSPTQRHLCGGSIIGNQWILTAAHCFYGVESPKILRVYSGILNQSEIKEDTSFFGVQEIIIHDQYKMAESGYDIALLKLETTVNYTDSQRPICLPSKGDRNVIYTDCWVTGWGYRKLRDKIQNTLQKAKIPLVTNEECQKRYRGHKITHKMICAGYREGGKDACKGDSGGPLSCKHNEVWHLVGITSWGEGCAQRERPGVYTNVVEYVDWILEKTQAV
M1 ag – activates the M1 muscarinic receptor; CHO-M1 cells, Fluo-4 calcium fluorescence, agonist mode; hits give high values; B-score at 10 µM; 3% of 64,000 active;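 active means fluorescence rise, raw or as B-score row- and column-corrected plate score, outside the 99.7% band of its plate's samples, either direction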
FXIIa mix inh – factor XIIa (human) inhibition, mixture screen; purified FXIIa, fluorogenic substrate, pooled mixtures; 0.2% of 62,000 active; inhibition, % at 5 µM;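 further: 0% = enzyme without compound and 100% = no enzyme blank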
D1 allo mod – allosterically modulates the human D1 dopamine receptor; P21728; HEK293 D1, CRE-luciferase, dopamine EC30 potentiation; actives deviate in either direction; B-score at 10 µM; 5.9% of 58,000 active;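 active means luminescence count or its row- and column-corrected plate score outside the 99.7% band of the plate's sample wells, on either side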
M1 ag confirm – rat M1 muscarinic agonism, confirmation; shares compounds with M1 ag; CHO-M1 cells, Fluo-4 calcium fluorescence, agonist mode; actives lie on both sides; fluorescence change (max-min) at 10 µM; 19% of 1,700 active;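 active means fluorescence change differs from the solvent-only DMSO control mean at a set confidence level in both duplicate runs; inconclusive means differs from solvent-only control mean in just one of two runs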;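 further: an EC20 dose of acetylcholine follows compound addition during the same imaging run; raw fluorescence intensity difference in instrument units with no normalization to controls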
M4 ag counter – rat M4 muscarinic agonism, M1 counter-screen; shares compounds with M1 ag; CHO M4/Gqi5 cells, Fluo-4 calcium fluorescence, agonist mode; actives lie on both sides; fluorescence change (max-min) at 10 µM; 9% of 1,700 active;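 active means fluorescence change differing from the plate's solvent-only control wells at 99.7% confidence in both duplicates, whether higher or lower; inconclusive means differs from solvent controls in only one of two duplicates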
M1 antag conf – confirmation of rat M1 muscarinic receptor antagonists; shares compounds with M1 antagonist; CHO-M1 cells, Fluo-4 calcium, ACh EC80 antagonism; hits give low values; calcium response (max-min fluorescence) at 10 µM; 43% of 1,700 active; AID 677;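 active means calcium response below the same-plate mean of wells given acetylcholine alone at its 80%-effect dose, minus 3 SD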;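 further: raw fluorescence intensity difference in arbitrary instrument units and not normalized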
mGluR4 antag – acts on human mGluR4 in M1 antagonist selectivity test | shares compounds with M1 antagonist | CHO-mGluR4 calcium flux, Fluo-4 fluorescence, glutamate EC80; hits give low values | fluorescence response (max-min) at 10 µM | 0.9% of 1,700 active;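 active means fluorescence response below the plate's average for near-maximal glutamate wells, less 3 SD of those wells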;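 further: raw unnormalized fluorescence span taken in the window right after glutamate addition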
D1 mod confirm – confirmation of human D1 dopamine receptor allosteric modulators; shares compounds with D1 allo mod; HEK293 D1 CRE-luciferase, dopamine EC30 potentiation; hits give high values; luminescence at 10 µM; 88% of 2,200 active; AID 642;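 active means luminescence in either of two replicates above the same-plate mean plus 3 SD of the low-dose dopamine control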
D1 ag no DA – activates D1 CRE-luciferase signal without dopamine present | shares compounds with D1 allo mod | HEK293 D1 CRE-luciferase, luminescence, no dopamine; hits give high values | luminescence at 10 µM | 0.8% of 1,900 active | AID 646; in the data active means luminescence above about 3900
Isoprot counter – alters isoproterenol CRE-luciferase response in HEK293 cells; shares compounds with D1 allo mod; calls only at 10 µM; 63% of 2,200 active; HEK293 D1 CRE-luciferase, isoproterenol EC30 counter-screen;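 active means luminescence in either replicate above plate mean of wells with a partly effective reference agonist dose plus 3 SD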;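 further: isoproterenol raises cAMP through native beta-adrenoceptor Gs so signal bypasses D1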
Numbers without * were called inactive; i = inactive; u = inconclusive; x = not tested or not shown; + = active, no number. Unless noted, no stated cut-off is given here; in the data, active means inhibition above about 20% (passing the limit was not always enough); inactive means the rest.

SMILES	DAT uptake mod	M1 antagonist	FXIa inh mix	M1 ag	FXIIa mix inh	D1 allo mod	M1 antag conf	mGluR4 antag	others
COc1ccc(C2CC(c3cc(OC)ccc3OC)n3nnnc3N2)cc1 (configuration not stated)	2.7	-17*	2	1.4	15	2.7*	635	240	D1 mod confirm=9576*;D1 ag no DA=1560;Isoprot counter=i
CCn1c(=N)n(CC(=O)C23CC4CC(CC(C4)C2)C3)c2ccccc21	1	-12*	1	-1.8	-19	-0.98	198*	259
CC(C)(C)n1nnnc1C(c1cccs1)N(Cc1ccccc1)Cc1cccnc1 (configuration not stated)	1.4	-4.7*	2	-0.23	5	-0.33	377*	236
CCN(Cc1ccccc1)C(=O)CSc1nc(C)cc(C)c1C#N	-0.03	-2.4*	4	-0.21	-18	-0.75	551	238
Cc1ccccc1Nc1nc(N)nc(CSc2nc3ccccc3c(=O)n2CCCO)n1	2.7*	0.15	0	4.1*	3	3*	x	x	M1 ag confirm=u;M4 ag counter=-49;D1 mod confirm=8640*;D1 ag no DA=1664;Isoprot counter=+
CC(C)CC(=O)Nc1ccccc1Oc1ccccc1	-0.0015	x	x	x	x	x	x	x
Brc1c(CSc2nncn2-c2ccccc2)nc2ncccn12	-1.2	0.98	1	-0.0068	15	-0.92	x	x
CCOC(=O)CNC(=O)c1ccccc1	-1.1	x	x	x	x	x	x	x
CCOC(=O)C1CCCN(C2CC(=O)N(c3cccc(C(F)(F)F)c3)C2=O)C1 (configuration not stated)	-0.029	-3.3*	-2	9*	4	x	619	238	M1 ag confirm=67*;M4 ag counter=-38
O=c1c2ccccc2nnn1Cc1nnc(-c2ccccc2Br)o1	2.5	0.76	-5	0.17	14	1.7	x	x
CN(C)c1nc(SCc2ccccc2)nc(N2CCOCC2)n1	1	x	x	x	x	x	x	x
COc1cccc(OCC(O)CN2C(C)CCCC2C)c1 (configuration not stated)	0.92	-0.31	12	0.18	-5	0.58	x	x
Nn1c(SCC(=O)NCc2ccc3c(c2)OCO3)nnc1C1CC1	0.44	x	x	x	x	x	x	x
CN1CCCN=C1COC(=O)C(O)(c1ccccc1)C1CCCCC1 (configuration not stated)	0.054	-16*	8	0.51	7	-0.087	26*	247
COc1cc2c(cc1OC)C1=C(C#N)CN(C3CCCCC3)CN1CC2	1	-0.4	7	5.1*	-14	4.2*	x	x	M1 ag confirm=-7.1;M4 ag counter=-17;D1 mod confirm=14420*;D1 ag no DA=1880;Isoprot counter=+
COCCCNC(=O)C1CCN(c2ncccn2)CC1	-0.4	-0.14	1	2.6*	2	1.8*	x	x	M1 ag confirm=-22;M4 ag counter=-51;D1 mod confirm=5220;D1 ag no DA=1492;Isoprot counter=i
COc1cccc(C(c2nnnn2Cc2ccccc2)N2CCN(C(=O)c3ccco3)CC2)c1OC (configuration not stated)	0.04	-11*	-2	-2.3*	14	0.15	514	184	M1 ag confirm=-13;M4 ag counter=-13
CCOC(=O)C(Cc1ccccc1)(NC(C)=O)C(=O)OCC	-1.2	x	x	x	x	x	x	x
Cc1cccc(OCc2nnc(SCc3cc(=O)n4cc(Br)ccc4n3)o2)c1	0.081	-3*	5	2	8	0.014	564	233
COC(=O)C(C(=O)N1CCN(C)CC1)C1CCCCCC1 (configuration not stated)	-0.56	-3.3*	-7	-0.41	0	0.66	527	228
Clc1ccc(-n2nnnc2-c2ccccc2)cc1	-1.2	-0.45	5	3.3*	1	3.5*	x	x	M1 ag confirm=-26*;M4 ag counter=-49;D1 mod confirm=8784*;D1 ag no DA=1344;Isoprot counter=i
CCN(CC)CCNc1nc(-c2ccccc2)c2c(c1C#N)CC(C)(C)OC2	0.0088	x	x	x	x	x	x	x
COC(=O)c1c(=O)n(O)c2ccc(OC)cc2[n+]1[O-]	-1.2	-0.65	-2	19*	1	-0.018	x	x	M1 ag confirm=117*;M4 ag counter=96*
CC(=O)c1cc2c(cc1NC(=O)CCNC(=O)c1ccccc1Cl)OCO2	-2.2	x	x	x	x	x	x	x
CC1CCN(Cc2ccc(NC(=O)CC3Oc4ccccc4NC3=O)cc2)CC1 (configuration not stated)	0.025	-11*	3	-0.7	0	2.8*	24*	229	D1 mod confirm=5132;D1 ag no DA=1676;Isoprot counter=i
SMILES	DAT uptake mod	M1 antagonist	FXIa inh mix	M1 ag	FXIIa mix inh	D1 allo mod	M1 antag conf	mGluR4 antag	others
O=C(CC1CCCC1)NCCc1cn2ccccc2n1	x	0.32	-17	-1.3	10	0.041	x	x
CSc1nc2c(c(=O)n1-c1ccc(C)cc1)SCC2	0.13	0.0029	5	-0.1	1	-0.51	x	x
COc1cc(C2C(C#N)=C(N)Oc3cc(N(C)C)ccc32)cc2c1OCO2 (configuration not stated)	-1.4	-0.25	0	45*	-1	7.3*	x	x	M1 ag confirm=206*;M4 ag counter=203*;D1 mod confirm=15056*;D1 ag no DA=1964;Isoprot counter=+
COc1ccccc1N1CCN(C(c2cccs2)C(C)NS(=O)(=O)c2ccccc2)CC1 (configuration not stated)	0.33	2.4	3	0.11	1	-0.39	x	x
COc1ccc(-c2nc(CSCC(=O)NCC3CCCO3)c(C)o2)cc1OC (configuration not stated)	0.38	0.66	17	0.8	3	1.7	x	x
COc1ccc2c(c1)c(=O)oc1cc(OCC(=O)N3CCC(C)CC3)ccc12	-0.26	-0.43	16	-1.2	8	0.46	x	x
O=C(Nc1cc(C(F)(F)F)ccc1N1CCOCC1)c1ccc2ccccc2n1	-0.57	-0.029	6	-0.065	-24	0.43	x	x
O=S(=O)(Nc1ccc(N2CCCCC2)cc1)c1cccc2cccnc12	-0.092	-0.43	-3	-0.07	13	0.18	x	x
CCOC(=O)C1CCCN(C(=O)c2cc3c(C)nc4ccccc4c3o2)C1 (configuration not stated)	1.6	-2.7*	4	-0.44	-4	0.97	486*	143*
COc1ccccc1C(=O)NCC(c1cccnc1)N(C)C (configuration not stated)	0.047	-0.14	-1	0.058	-1	x	x	x
